Data reported in paper PMC7862700, “An all-to-all approach to the identification of sequence-specific readers for epigenetic DNA modifications on cytosine”.

Columns and labels:
Experiment in all cases: DAPPL (digital affinity profiling via proximity ligation, sequencing); 10 mM Tris-HCl pH 7.5, 50 mM NaCl, 1 mM DTT, 4% glycerol, room temperature, 30 min; GST-TFs on glutathione beads, 16-mer random dsDNA library, 0.1% formaldehyde crosslink after washing; high values mean tight binding
Conditions in all cases: protein: recombinant; tags: N-terminal GST; dsDNA, one strand shown
FLI1 = target: T1, FLI1 (Homo sapiens, UniProt Q01543 1-452)
T1 sequence: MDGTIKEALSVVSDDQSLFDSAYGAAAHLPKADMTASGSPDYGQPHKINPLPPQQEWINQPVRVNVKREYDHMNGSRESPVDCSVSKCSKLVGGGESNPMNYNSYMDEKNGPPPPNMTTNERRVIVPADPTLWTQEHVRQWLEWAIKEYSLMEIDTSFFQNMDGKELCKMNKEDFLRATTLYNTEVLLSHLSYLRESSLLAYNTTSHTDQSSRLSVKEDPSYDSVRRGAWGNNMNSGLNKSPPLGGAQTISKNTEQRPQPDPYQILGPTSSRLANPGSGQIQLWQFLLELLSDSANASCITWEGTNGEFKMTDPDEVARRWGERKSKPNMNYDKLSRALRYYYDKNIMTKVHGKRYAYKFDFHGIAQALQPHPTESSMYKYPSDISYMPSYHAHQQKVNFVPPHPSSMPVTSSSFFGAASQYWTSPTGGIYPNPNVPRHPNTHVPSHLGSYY
Summary of the method: (§1)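 Binding signal is defined as a hexamer's read frequency for one factor over its frequency for the tag-only sample. To obtain reads, GST-fused human transcription factors were expressed in yeast, captured on glutathione beads, barcoded with DNA and pooled with that sample. Pools met 200 nmole of a 16-mer random double-stranded DNA library in Tris/NaCl/DTT/glycerol buffer for 30 min at room temperature before washing, 0.1% formaldehyde crosslinking, proximity ligation (BsaI/T4 ligase, 1 h, 37 °C), PCR and Illumina NextSeq500 sequencing.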

ELK1 = target: T2, ELK1 (Homo sapiens, UniProt P19419 1-428)
T2 sequence: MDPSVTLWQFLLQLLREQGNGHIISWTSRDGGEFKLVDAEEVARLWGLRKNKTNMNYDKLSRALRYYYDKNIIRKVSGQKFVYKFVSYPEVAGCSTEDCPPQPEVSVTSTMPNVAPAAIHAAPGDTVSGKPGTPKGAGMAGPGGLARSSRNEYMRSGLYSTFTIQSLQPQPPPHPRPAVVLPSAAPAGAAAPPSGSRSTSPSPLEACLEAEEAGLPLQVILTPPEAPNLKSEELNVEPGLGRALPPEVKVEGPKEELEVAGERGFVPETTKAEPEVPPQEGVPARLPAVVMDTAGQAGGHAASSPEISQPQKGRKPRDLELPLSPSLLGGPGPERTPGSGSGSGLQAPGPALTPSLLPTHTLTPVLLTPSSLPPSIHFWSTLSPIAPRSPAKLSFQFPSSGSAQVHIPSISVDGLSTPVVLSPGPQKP
Summary of the method: as §1

GABPA = target: T3, GABPA (Homo sapiens, UniProt Q06546 1-454)
T3 sequence: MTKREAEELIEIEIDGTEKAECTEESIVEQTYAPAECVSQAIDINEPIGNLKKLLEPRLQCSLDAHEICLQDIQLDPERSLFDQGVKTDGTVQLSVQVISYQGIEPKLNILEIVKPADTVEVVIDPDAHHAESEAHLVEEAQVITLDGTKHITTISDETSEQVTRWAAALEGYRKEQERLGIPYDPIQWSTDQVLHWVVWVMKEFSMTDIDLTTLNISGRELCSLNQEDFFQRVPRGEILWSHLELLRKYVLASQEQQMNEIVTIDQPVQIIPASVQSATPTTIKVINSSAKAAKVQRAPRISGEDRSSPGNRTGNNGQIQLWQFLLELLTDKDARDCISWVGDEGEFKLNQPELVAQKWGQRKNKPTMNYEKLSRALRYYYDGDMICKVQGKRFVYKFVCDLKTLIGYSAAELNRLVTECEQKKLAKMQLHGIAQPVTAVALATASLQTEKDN
Summary of the method: as §1

ERG = target: T4, ERG (Homo sapiens, UniProt P11308 1-479)
T4 sequence: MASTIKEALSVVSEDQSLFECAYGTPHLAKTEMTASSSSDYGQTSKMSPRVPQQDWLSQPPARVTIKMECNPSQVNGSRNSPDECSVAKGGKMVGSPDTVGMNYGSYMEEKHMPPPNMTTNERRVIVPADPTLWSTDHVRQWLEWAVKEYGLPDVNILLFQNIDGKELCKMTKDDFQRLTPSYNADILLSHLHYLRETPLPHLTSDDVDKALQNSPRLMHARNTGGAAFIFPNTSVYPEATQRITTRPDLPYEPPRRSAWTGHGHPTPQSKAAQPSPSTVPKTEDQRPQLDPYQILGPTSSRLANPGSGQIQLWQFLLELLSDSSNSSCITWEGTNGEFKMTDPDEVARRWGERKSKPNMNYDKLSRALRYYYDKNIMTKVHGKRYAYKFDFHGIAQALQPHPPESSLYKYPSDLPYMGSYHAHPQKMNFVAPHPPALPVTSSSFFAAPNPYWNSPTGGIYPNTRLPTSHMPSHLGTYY
Summary of the method: as §1

ELF1 = ELF1 (Homo sapiens, UniProt P32519 1-619)
Summary of the method: as §1

EHF = target: T5, EHF (Homo sapiens, UniProt Q9NZC4 1-300)
T5 sequence: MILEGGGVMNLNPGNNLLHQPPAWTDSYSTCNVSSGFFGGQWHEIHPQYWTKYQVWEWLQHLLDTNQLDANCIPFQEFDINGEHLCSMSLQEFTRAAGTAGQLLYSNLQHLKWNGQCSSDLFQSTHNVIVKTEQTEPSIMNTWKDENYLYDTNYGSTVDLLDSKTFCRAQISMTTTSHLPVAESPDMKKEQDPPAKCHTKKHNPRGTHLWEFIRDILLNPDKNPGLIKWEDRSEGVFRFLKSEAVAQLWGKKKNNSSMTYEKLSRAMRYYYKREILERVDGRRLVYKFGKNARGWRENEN
Summary of the method: as §1

SPI1 = SPI1 (Homo sapiens, UniProt P17947 1-270)
Summary of the method: as §1

SPIB = SPIB (Homo sapiens, UniProt Q01892 1-262)
Summary of the method: as §1

ELK3 = target: T6, ELK3 (Homo sapiens, UniProt P41970 1-407)
T6 sequence: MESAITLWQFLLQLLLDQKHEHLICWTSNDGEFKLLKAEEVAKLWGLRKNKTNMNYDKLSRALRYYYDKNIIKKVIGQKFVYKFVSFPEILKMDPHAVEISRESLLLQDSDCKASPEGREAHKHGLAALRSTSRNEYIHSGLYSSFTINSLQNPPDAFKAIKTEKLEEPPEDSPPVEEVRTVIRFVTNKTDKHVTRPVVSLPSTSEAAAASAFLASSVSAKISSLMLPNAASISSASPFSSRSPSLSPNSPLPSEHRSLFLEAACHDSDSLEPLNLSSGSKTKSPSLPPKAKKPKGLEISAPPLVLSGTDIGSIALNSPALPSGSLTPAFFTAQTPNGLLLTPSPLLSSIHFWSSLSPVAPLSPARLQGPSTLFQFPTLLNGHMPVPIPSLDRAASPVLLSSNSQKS
Summary of the method: as §1

ETV5 = ETV5 (Homo sapiens, UniProt P41161 1-510)
Summary of the method: as §1

Chain of ELF1 (P32519 whole entry): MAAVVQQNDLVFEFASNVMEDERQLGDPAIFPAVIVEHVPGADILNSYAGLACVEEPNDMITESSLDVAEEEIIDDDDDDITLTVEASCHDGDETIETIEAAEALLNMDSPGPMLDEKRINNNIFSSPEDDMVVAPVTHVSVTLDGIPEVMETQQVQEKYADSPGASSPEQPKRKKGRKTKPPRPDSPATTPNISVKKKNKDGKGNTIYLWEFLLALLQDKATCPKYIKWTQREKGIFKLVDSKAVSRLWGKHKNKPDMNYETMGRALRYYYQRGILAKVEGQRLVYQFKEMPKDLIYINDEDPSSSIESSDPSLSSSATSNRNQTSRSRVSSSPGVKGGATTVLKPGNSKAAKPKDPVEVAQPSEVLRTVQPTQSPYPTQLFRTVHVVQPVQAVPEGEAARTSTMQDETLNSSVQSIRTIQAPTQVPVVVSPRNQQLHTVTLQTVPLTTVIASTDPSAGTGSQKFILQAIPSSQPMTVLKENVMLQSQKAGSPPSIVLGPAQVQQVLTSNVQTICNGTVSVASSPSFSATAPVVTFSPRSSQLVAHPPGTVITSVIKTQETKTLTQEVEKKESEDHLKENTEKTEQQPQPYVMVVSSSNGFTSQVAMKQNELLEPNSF
Chain of ETV5 (P41161 whole entry): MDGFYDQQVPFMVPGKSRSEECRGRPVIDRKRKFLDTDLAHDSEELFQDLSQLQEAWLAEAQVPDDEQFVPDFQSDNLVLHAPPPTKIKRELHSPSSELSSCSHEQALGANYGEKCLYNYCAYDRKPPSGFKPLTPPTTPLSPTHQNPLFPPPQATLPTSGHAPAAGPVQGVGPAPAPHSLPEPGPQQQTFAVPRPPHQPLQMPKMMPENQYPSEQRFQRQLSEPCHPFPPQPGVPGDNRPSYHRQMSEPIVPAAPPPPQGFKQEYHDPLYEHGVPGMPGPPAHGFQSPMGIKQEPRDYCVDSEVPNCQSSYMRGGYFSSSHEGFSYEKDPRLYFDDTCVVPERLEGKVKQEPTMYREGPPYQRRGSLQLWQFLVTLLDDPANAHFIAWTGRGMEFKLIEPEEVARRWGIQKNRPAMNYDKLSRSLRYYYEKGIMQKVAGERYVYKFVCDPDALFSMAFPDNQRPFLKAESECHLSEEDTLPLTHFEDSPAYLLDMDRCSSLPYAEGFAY
Chain of SPIB (Q01892 whole entry): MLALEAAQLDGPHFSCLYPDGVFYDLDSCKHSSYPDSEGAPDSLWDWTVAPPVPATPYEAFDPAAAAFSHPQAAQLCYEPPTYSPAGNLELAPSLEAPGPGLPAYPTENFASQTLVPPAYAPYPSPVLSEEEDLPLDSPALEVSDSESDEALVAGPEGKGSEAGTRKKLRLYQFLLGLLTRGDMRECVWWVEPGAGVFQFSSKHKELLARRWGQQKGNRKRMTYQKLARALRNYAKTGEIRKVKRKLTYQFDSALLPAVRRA

In the case of CATGAC, the binding signal (FLI1) is reported as 1.23 fold enrichment (6-mer frequency, TF over GST control), the binding signal (ELK1) is reported as 1.18 fold enrichment (6-mer frequency, TF over GST control) and the binding signal (GABPA) is reported as 1.34 fold enrichment (6-mer frequency, TF over GST control). The binding signal (ERG) was 1.14 fold enrichment (6-mer frequency, TF over GST control), the binding signal (ELF1) was 1.18 fold enrichment (6-mer frequency, TF over GST control) and the binding signal (EHF) was 1.25 fold enrichment (6-mer frequency, TF over GST control). The binding signal (SPI1) was 1.28 fold enrichment (6-mer frequency, TF over GST control), the binding signal (SPIB) was 1.16 fold enrichment (6-mer frequency, TF over GST control) and the binding signal (ELK3) was 1.17 fold enrichment (6-mer frequency, TF over GST control). For the same sequence, the binding signal (ETV5) was 1.24 fold enrichment (6-mer frequency, TF over GST control).
